ULK1 inh: human ULK1 kinase inhibition, primary screen. O75385. AlphaScreen Atg13 phosphorylation by ULK1, luminescence. inhibition, % at 5.96 µM. actives 1.9% (n = 30,000); in the data active = inhibition above about 43%;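 note: 0% = median of compound wells and 100% = no enzyme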
ASK1 primary: human ASK1 kinase inhibition, primary screen; inhibition, % at 7.44 µM; AlphaScreen MKK6 phosphorylation by ASK1, luminescence; actives 0.99% (n = 22,000); in the data active = inhibition above about 35%;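 note: 0% = median of compound wells and 100% = no enzyme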
The depositor's hits bear a star; · = not tested or not shown. The list is not random: actives were taken first. Their share in the collection is about 2.5%.

SMILES	ULK1 inh	ASK1 primary
O=C(NCc1ccccc1)c1cc(N2CCC(N3CCOCC3)CC2)nc2ccccc12	-8.1	-24.5
CC(C)n1cnc2c(Nc3ccccc3)nc(Nc3ccc4ncccc4c3)nc21	51.7*	-0.4
O=c1c(-c2ccc(O)cc2)coc2cc(O)cc(O)c12	-2.5	·
N[C@H]1CCC[C@H](C(=O)Nc2cccc3c(=O)[nH]cnc23)C1	53.1*	8.6
Cc1ccc(-c2ncn(-c3ccc(Nc4nccc(-c5ccc(N)nc5)n4)cc3)n2)cn1	-25.7	3.6
Cc1cnc(NCCCN2CCCC2=O)nc1Nc1ccc(N2CCOCC2)cc1	45.8*	3.9
O=C(Nc1ccc2[nH]ncc2c1)[C@H](O)c1ccccc1	48.6*	-5.2
CCOC(=O)C(C)(N)Cc1ccc(O)c(O)c1 (stereo unspecified)	-13.3	·
COc1ccc(CCNc2nc(Nc3cnccn3)nc3c2ncn3C2CCCCC2)cc1	15.2	-0.9
CNS(=O)(=O)c1ccccc1Nc1cc(Nc2ccccc2S(=O)(=O)NC)c(C(F)(F)F)cn1	-21.3	13.6
COc1ccc2c(c1)CC(c1nc3ccc(-c4cn[nH]c4)cc3c(=O)n1CCN1CCCC1)CO2 (stereo unspecified)	-6.9	-9.8
O=C(c1cc(O)c(O)c(O)c1)c1ccc(O)c(O)c1O	83.3*	·
N#C/C(=C\c1cccc(Br)c1)C(=O)Nc1cc([N+](=O)[O-])ccc1F	39.2	·
CC(=O)Nc1ccc(Nc2ccnc(Nc3ccncn3)n2)cc1	67.7*	16.3
CS(=O)(=O)NC1CCC(Nc2cc(Nc3ccccc3C(N)=O)c(C(F)(F)F)cn2)CC1 (stereo unspecified)	22.0	-51.9
COc1cc(Nc2nc(Nc3ccccc3)ncc2C)cc(OC)c1OC	62.5*	14.9
Fc1ccccc1-c1cc(NCCCN2CCOCC2)nc(-c2ccccn2)n1	2.1	·
CC(C)n1c(-c2ccccc2)nc2c(NCCOc3ccccc3)ncnc21	-10.7	-5.0
COc1cccc2cc(C(=O)N(CCCN(C)C)c3nc4cc(C)cc(C)c4s3)oc12	-152.5	·
O=C(Nc1ccc(N2CCOCC2)cc1)c1cc(N2CCc3ccccc3C2)nc2ccccc12	50.0*	-0.1
CCNc1ncc(C)c(NCCOc2ccccc2)n1	2.2	-0.1
O=C(NC1CCN(Cc2ccccc2)CC1)c1cnc(-c2csc3ccccc23)s1	-5.7	1.4
Cn1nccc1Nc1ccc(-n2cc(CC(=O)Nc3ccc4c(c3)OCO4)c3ccccc32)nn1	30.3	21.5
CNC(=O)c1ccccc1Nc1cc(Nc2ccc(N3CCN(C)CC3)cc2OC)ncc1C(F)(F)F	91.2*	19.1
COc1ccc(Nc2nccc(-c3cc(C#N)cc(N4CCOCC4)c3)n2)cc1	4.1	29.9
SMILES	ULK1 inh	ASK1 primary
OCC1CCCN1c1nc(Nc2ccc(N3CCOCC3)cc2)c2ncn(-c3ccsc3)c2n1 (stereo unspecified)	10.6	16.2
Cc1cncc2cccc(S(=O)(=O)N3CCCN(C(=O)CN)C[C@@H]3C)c12	66.8*	2.5
CN1CCN(C(=O)c2ccc(-c3ncc(C(=O)NCc4cccnc4)s3)cc2)CC1	21.0	3.1
CC[C@@H](C(=O)[C@@H](C)[C@@H](O)[C@H](C)[C@@H]1O[C@@H]([C@@H](CC)C(=O)O)CC[C@@H]1C)[C@H]1O[C@]2(C=C[C@@H](O)[C@]3(CC[C@@](C)([C@H]4CC[C@](O)(CC)[C@H](C)O4)O3)O2)[C@H](C)C[C@@H]1C	-4.3	·
O=C(NCc1cccnc1)c1ccc2nc(Br)sc2c1	44.7*	11.5
Fc1cc(-c2nc(Nc3cccc(Cn4cccn4)c3)ncc2F)cc(N2CCOCC2)c1	20.9	12.0
CCOc1ccc2c(c1)CC(c1nc3c(F)cc(-c4ccnc(N)n4)cc3[nH]1)NC2 (stereo unspecified)	9.4	24.1
NC(CO)C(=O)O (stereo unspecified)	1.8	·
CCNc1cc(C)nc(N2CCN(S(=O)(=O)c3cccc(Cl)c3)CC2)n1	-43.5	·
OCCNc1cc(N2CCN(c3ccccn3)CC2)ncn1	-5.2	-1.4
CC(=O)N1CCN(CCNC(=O)c2cccc(-n3ncc4cc(Nc5cccc(C)c5Cl)ccc43)c2)CC1	-31.6	-15.8
c1cc(-n2cnc3c(Nc4ccc(N5CCOCC5)cc4)nc(N4CCOCC4)nc32)cs1	42.4	-10.5
COc1cc(Nc2cc(NCCCN3CCCC3=O)ncn2)cc(OC)c1OC	-5.3	11.8
FC(F)(F)c1ccc(Cn2cnc3c(NCc4cccc(C(F)(F)F)c4)nc(-c4ccc(N5CCOCC5)nc4)nc32)cc1	-1.7	27.7
Oc1ccc(CCNc2nc(Nc3cnccn3)nc3c2ncn3C2CCCCC2)cc1	44.1*	-30.1
c1ccc(Nc2ccnc(N3CCc4ccccc4C3)n2)cc1	-13.8	0.8
O=C(NCc1ccccc1)c1cccc(NCCCN2CCCC2=O)c1	53.7*	-5.8
COc1ccc(-c2ncc(C)c(Nc3cc(OC)c(OC)c(OC)c3)n2)cc1	66.5*	21.5
COc1cccc(CN(CCN)C(=O)Nc2ccc(-c3cn[nH]c3)cc2OCCCO)c1	78.2*	19.6
FC(F)(F)c1ccc(Cn2cnc3c(NCc4cccc(C(F)(F)F)c4)nc(N4CCN(Cc5ccc6c(c5)OCO6)CC4)nc32)cc1	15.4	28.7
Cn1c(Nc2nc(C(=O)NC3CC3)cs2)nc2ccccc21	-5.5	-3.2
O=C(Nc1ccc(N2CCOCC2)cc1)c1ccnc(NCCN2CCOCC2)c1	47.1*	-18.4
c1cncc(-c2ccc3cnc(Nc4ccc(-n5cnc(N6CCOCC6)n5)cc4)nc3c2)c1	39.4	12.5
CCOc1cc(/C=N/N2C(=O)C3C(C2=O)C2C=CC3C23CC3)ccc1O (stereo unspecified)	5.2	·
CCOc1ccc(Nc2nc(C)c([N+](=O)[O-])c(Nc3ccc(OCC)cc3)n2)cc1	0.2	·
SMILES	ULK1 inh	ASK1 primary
Cc1ccc(-c2cccc3cnc(Nc4ccc(C(=O)N5CCN(C)CC5)cc4)nc23)cn1	57.7*	-10.8
Cc1cnc(Nc2ccc(-n3ccnc3)cc2)nc1N	22.8	-11.8
O=C(Nc1ccc2[nH]ncc2c1)[C@H]1CCCN1	44.6*	-12.0
Cc1nc(C)n(-c2ccc(Nc3nccc(-c4cc(F)cc(-c5c(C)noc5C)c4)n3)cc2)n1	3.1	30.5
Cc1cnc(Nc2ccc(-n3ccnc3)cc2)nc1NCCOc1ccccc1	34.0	10.6
CNC(=O)c1ccccc1Nc1cc(Nc2ccc(N3CCC(N(C)C)C3)cc2OC)ncc1C#N (stereo unspecified)	90.9*	24.0
COc1cc(Nc2cc(Nc3ccncc3)ncn2)cc(OC)c1OC	62.4*	17.4
COc1ccc(CCNc2nc(Nc3ccc(N4CCOCC4)cc3)nc3nc[nH]c23)cc1	40.7	25.4
CC(=O)Nc1ccc(Nc2nc(Nc3ccc(-n4ccnc4)cc3)nc3nc[nH]c23)cc1	52.1*	-12.7
c1ccc(OCCNc2ncnc3nc(N4CCc5ccccc5C4)[nH]c23)cc1	-0.4	10.2
COc1ccc(CCNc2nc(Nc3cccc(N(C)C)c3)nc3c2ncn3Cc2ccc(C(F)(F)F)cc2)cc1	22.2	29.9
O=C(NCc1cccnc1)c1ccnc(NC2CCN(Cc3ccccc3)CC2)c1	-6.5	-14.9
NC(c1cccc(F)c1)c1nc2ccc(-c3ccncc3)cc2[nH]1 (stereo unspecified)	-6.8	2.9
COc1ccc(CCNc2nc(Nc3ccccc3)nc3c2ncn3C2CCCCC2)cc1	6.0	25.4
COc1ccc(CCNc2nc(NCc3cccnc3)nc3c2ncn3C(C)C)cc1	21.2	1.3
CN(c1ncccc1CNc1cc(Nc2ccc3c(c2)CC(=O)N3)ncc1C(F)(F)F)S(C)(=O)=O	30.9	12.1

Screens as filed in PubChem.
